# Screening results deposited in PubChem by Johns Hopkins Ion Channel Center.
# KCNQ2 enhance: KCNQ2 (rat) channel potentiation; CHO-K1 KCNQ2, FluxOR thallium flux fluorescence; active compounds read high; actives 0.54% (n = 310,000); B-score at 10 µM;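 active = fluorescence ratio B-score at least 3 SD of library B-scores, with initial fluorescence B-score within 3 of them, cut at about 5.3 in these data; same plate scores as AID 2156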;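 also: B-score of peak minus minimum over baseline fluorescence ratio after K+ and Tl+ stimulus; positive B-score means potentiation of KCNQ2 with more thallium influx and brighter signal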
# Target sequence (O88943 whole entry, looked up): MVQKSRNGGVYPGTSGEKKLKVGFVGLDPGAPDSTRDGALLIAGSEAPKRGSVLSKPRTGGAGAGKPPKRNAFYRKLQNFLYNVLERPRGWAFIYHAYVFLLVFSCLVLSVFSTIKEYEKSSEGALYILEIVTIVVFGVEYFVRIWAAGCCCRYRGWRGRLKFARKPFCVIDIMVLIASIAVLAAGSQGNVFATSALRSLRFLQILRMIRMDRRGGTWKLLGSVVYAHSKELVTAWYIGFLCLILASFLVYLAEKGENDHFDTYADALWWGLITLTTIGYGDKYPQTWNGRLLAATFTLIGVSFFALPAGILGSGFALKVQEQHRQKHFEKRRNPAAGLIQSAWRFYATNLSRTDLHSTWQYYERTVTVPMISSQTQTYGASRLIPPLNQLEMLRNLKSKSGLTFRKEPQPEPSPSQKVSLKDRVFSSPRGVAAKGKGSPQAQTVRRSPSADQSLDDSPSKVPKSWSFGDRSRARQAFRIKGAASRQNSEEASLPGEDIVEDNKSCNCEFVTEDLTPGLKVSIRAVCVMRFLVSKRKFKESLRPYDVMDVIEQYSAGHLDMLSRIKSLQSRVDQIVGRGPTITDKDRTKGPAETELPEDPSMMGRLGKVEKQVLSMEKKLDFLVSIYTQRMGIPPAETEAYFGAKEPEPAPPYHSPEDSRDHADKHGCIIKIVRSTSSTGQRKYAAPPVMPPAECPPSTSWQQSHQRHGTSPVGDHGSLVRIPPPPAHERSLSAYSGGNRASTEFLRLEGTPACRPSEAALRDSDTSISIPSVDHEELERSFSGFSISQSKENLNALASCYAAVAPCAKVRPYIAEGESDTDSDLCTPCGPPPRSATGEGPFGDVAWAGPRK
# KCNQ2 inh: inhibitors of rat KCNQ2 potassium channel. B-score at 10 µM. CHO-K1 KCNQ2, FluxOR thallium flux, 20 min; active compounds read low. O88943. actives 1.1% (n = 310,000);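 active = fluorescence ratio B-score at most minus 3 library SDs, with starting brightness B-score within 2 library SDs, cut at about -5.5 in these data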
# * = called active by the depositor; i = inactive; nt = not tested or not shown. Most compounds without a hit are left out; they make up all but 1.6% or so of the library.
SMILES,KCNQ2 enhance,KCNQ2 inh
CCOc1ccc(NC(=S)N2CCN(S(=O)(=O)c3ccccc3)CC2)cc1,nt,i
Cc1cc(C)c2nc(-c3cccnc3)cc(C(=O)NC(C)c3cnn(C)c3C)c2c1 (stereo unspecified),-8,-8*
CC1CN(S(=O)(=O)c2cccc(C(=O)OC(C)C(=O)NC3CCCCC3C)c2)CC(C)O1 (stereo unspecified),nt,i
COc1ccc(O[C@H]2C=C[C@@H](c3ccccc3)O[C@@H]2COC(=O)CC/C(C)=N/OC[C@@H](O)COCc2ccco2)cc1,nt,i
CN(Cc1ccccc1)CC1CCCN(CCc2ccccc2F)C1 (stereo unspecified),nt,i
Cc1ccccc1-n1c(-c2ccc(=O)[nH]n2)n[nH]c1=S,1.9,i
CC(C)Cn1c(-c2ccco2)csc1=Nc1cccnc1,-6.3,-6.3*
Cc1ccc(-c2csc(NC(=O)CCNC(=O)c3ccco3)n2)cc1,nt,i
COC(=O)C1C(O)=C(C=Nc2cccc3ccccc23)C(=O)CC1(C)C (stereo unspecified),-6,-6*
Cc1ccccc1-c1nc(C(=O)NCC2CCCO2)cc2c1[nH]c1ccccc12 (stereo unspecified),nt,i
CCN(CC)c1ccc(NC(=O)C2=CCN(S(=O)(=O)c3ccc(F)cc3)CC2)c(C)c1,7.1*,i
CC(C)N(C(=O)CSc1nc(Cc2ccccc2)nc2ccccc12)C(C)C,-6.3,-6.3*
O=C(O)CCn1c(SCCc2ccccc2)nc2ccccc21,0.54,i
COCC(C)NS(=O)(=O)c1ccc(C(=O)NC(Cc2ccccc2)c2ccccc2)cc1 (stereo unspecified),-7.8,-7.8*
O=C1NC2(CCN(Cc3ccccc3)CC2)Oc2ccccc21,nt,i
COc1ccc(OC)c(NC(=S)N2CCC(C(O)(c3ccccc3)c3ccccc3)CC2)c1,5.9*,i
CC(=O)Nc1ccc(/C=N/NC(=S)NC(C)C)cc1,0.38,i
Cc1ccc(NC(=S)NC(=O)C2CCC2)cc1C,nt,i
c1ccc2sc(SCc3ccc(-c4nnco4)cc3)nc2c1,-7.1,-7.1*
CCN(CC)C(=O)C1(P(=O)(c2ccccc2)c2ccccc2)CCC1,nt,i
CC(C)S(=O)(=O)c1cnc(-c2ccccn2)nc1N,0.58,i
CC(Oc1ccc(Br)cc1)C(=O)N(C)CC(=O)Nc1ccc(N2CCOCC2)cc1 (stereo unspecified),nt,i
Cc1cc(C(F)(F)F)nn1Cc1n[nH]c(=S)n1-c1ccc(F)cc1,0.62,i
Nc1nc(N2CCN(c3ccc(F)cc3)CC2)n[nH]1,0.34,i
COC(=O)c1sccc1NC(=O)c1cc(-c2cccc(C)c2)nc2ccccc12,nt,i
SMILES,KCNQ2 enhance,KCNQ2 inh
C=CCOc1c(Br)cc(CNc2ccc(NC(=O)C(C)C)c(OC)c2)cc1OCC,6.6*,i
COc1ccccc1CNC(=O)c1cc(-c2ccccc2)nn1CC1CC(c2cccnc2)=NO1 (stereo unspecified),-6.1,-6.1*
Cn1nccc1C(=O)N1CCOCC1,0.42,i
CCN(C(=O)c1cc2c(=O)[nH]c3ccc(C)cc3c2s1)c1ccccc1F,13*,i
COc1ccc(CCNC(=O)CCCc2ccccc2)cc1OC,0.34,i
CC(C)(C)NC(=O)c1cc(-c2ccc3c(c2)OCO3)nc2ccccc12,-5.6,-5.6*
O=C(COC(=O)C1(c2ccc(F)cc2)CCCC1)Nc1ncc(C(F)(F)F)cc1Cl,-7,-7*
COc1ccccc1N(Cc1ccccc1)S(=O)(=O)c1cccc(C(=O)Nc2ccccn2)c1,nt,i
COc1ccccc1CCNC(=O)C(=O)NCC1OCCN1S(=O)(=O)c1ccc(C)cc1 (stereo unspecified),nt,i
COc1cccc(CCNC(=O)CCc2nnc(Cc3cc(OC)ccc3OC)o2)c1,nt,i
O=C1c2ccccc2C(=O)C12OC(c1ccccc1)C1(C(=O)c3ccccc3C1=O)C2c1ccc([N+](=O)[O-])cc1 (stereo unspecified),-7.9,-7.9*
CCN(CC(=O)Nc1ccccc1C(F)(F)F)C(=O)c1oc2ccc(OC)cc2c1C,-6,-6*
Cc1[nH]c2ccc(C(=O)N3CCCC3)cc2c1C,0.04,i
COc1ccc(OC)c(S(=O)(=O)Nc2cc3c4c(c2)C(C)C(=O)N4CCC3)c1 (stereo unspecified),0.44,i
N/C(=N\OC(=O)c1cc(-c2ccccc2)nc2ccccc12)c1ccc(Cl)cc1,-6.2,-6.2*
NC1=NC(=O)C(Cc2ccc(Br)cc2)S1 (stereo unspecified),nt,i
Cc1ccc(/C(N)=N/OC(=O)Cc2ccccc2)cc1,nt,i
CCOC(=O)c1cc2c(c(CSc3nc4ccccc4c(=O)n3Cc3ccco3)c1)OCOC2,-5.6,-5.6*
O=[N+]([O-])c1ccccc1OCCNCc1ccccc1,0.54,i
CCc1ccc(NC(=O)[C@H](Cc2c[nH]c3ccccc23)NC(=O)[C@@H]2Cc3ccccc3CN2)cc1,nt,i
CCCOP(=O)(c1ccc(N(C)C)cc1)C(O)c1c(Cl)cccc1Cl (stereo unspecified),0.59,i
CCOC(=O)C1CCCN(C(=O)c2cnn3c(C(F)(F)F)cc(-c4ccccc4)nc23)C1 (stereo unspecified),nt,i
COc1cc(CNc2nnnn2C)cc(OC)c1OC,0.43,i
CC(C)CCN(C(=S)Nc1cccc(C(F)(F)F)c1)C(C)c1ccccn1 (stereo unspecified),-6.1,-6.1*
Cn1/c(=N/NC(=O)c2ccccc2Br)sc2ccccc21,3.4,i
SMILES,KCNQ2 enhance,KCNQ2 inh
Cc1ccc(S(=O)(=O)N2CCN(Cc3ccccc3C(F)(F)F)CC2)cc1,-6,-6*
CC1CCN(C(=S)NC(=O)c2ccccc2)CC1,0.9,i
Cc1ccc(C(C)(C)C)c(OCCCn2ccnc2)c1,nt,i
CCCn1c(=O)c(C(=O)NCCc2ccccc2)c(O)c2ccccc21,nt,i
O=C(N/N=C/c1ccco1)C1CC1c1ccccc1 (stereo unspecified),20*,i
Nc1nnc(SCC(=O)Nc2cccc3ccccc23)s1,nt,i
N#Cc1cc([N+](=O)[O-])c(-n2nnc3ccccc32)c([N+](=O)[O-])c1,-5.7,-5.7*
Cc1cc(C)c(S(=O)(=O)N2CCC(C(=O)NCc3ccncc3)CC2)c(C)c1,0.36,i
COC(=O)N/N=C/c1cc(Br)ccc1O,nt,i
O=S(=O)(Cc1ccccc1)N1CCN(Cc2ccc3c(c2)OCO3)CC1,nt,i
COc1ccc(C(C)NC(=S)NCc2ccc(F)cc2)cc1 (stereo unspecified),1.2,i
CC(CCc1ccccc1)NC(=O)Cc1ccccc1 (stereo unspecified),nt,i
O=C(Nc1cccnc1)c1ccccc1Oc1ccccc1,nt,i
O=C(CSc1nnc(CCc2ccccc2)n1-c1ccc(Cl)cc1)NCc1ccccc1,-7.4,-7.4*
CCCCS(=O)(=O)/C=C\C1C2C=CC(C2)C1S(=O)(=O)CCCC (stereo unspecified),nt,i
Cc1c(C(=O)N(Cc2nccn2C)C(C)C)oc2c(F)cccc12,0.43,i
[O-]/C(=C(\C(=S)Nc1ccc(SC(F)F)cc1)[n+]1cccc(CO)c1)c1ccc(Cl)s1,nt,i
